Results published in PubChem BioAssay AID504333 (National Center for Advancing Translational Sciences (NCATS), 2011).
Hit rate of the full screen: of about 360,000 compounds, about 16,000 (4.4%) were called active. Roughly 9% stayed inconclusive and do not appear here. This is one part of a sample in which actives are shown more often than they occur. Calls follow the shape of the dose curve; as a rule, active = well fitted inhibition curve with a large enough effect; inconclusive = small, poorly fitted or top-dose-only effect; inactive = no such curve, though single readings can be large or run the other way.

molecular target: Bromodomain adjacent to zinc finger domain protein 2B (Homo sapiens) (UniProt Q9UIF8); assay: qHTS Assay for Inhibitors of BAZ2B; conditions: AlphaScreen BAZ2B-H3K14Ac peptide displacement; series mostly up to 114 µM; activity change, negative = inhibition: at the top concentration; also: nearly all actives have a fitted effect of over 60% in size
Outline: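 Protein-peptide AlphaScreen: BAZ2B 50 nM, b-H3K14Ac 50 nM, 1x PBS pH 7.4 + 0.01% Tween-20. Preincubation 30 min RT; cpd 30 min RT (top 110 uM); beads 20 min RT, light-protected.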
% is scaled to controls: 0 for no effect and ±100 for the full control effect; potency is read from the fitted curve at half-maximal effect.

Bromodomain adjacent to zinc finger domain protein 2B (Homo sapiens), sequence (Q9UIF8 whole entry, looked up, the tested form may be a part): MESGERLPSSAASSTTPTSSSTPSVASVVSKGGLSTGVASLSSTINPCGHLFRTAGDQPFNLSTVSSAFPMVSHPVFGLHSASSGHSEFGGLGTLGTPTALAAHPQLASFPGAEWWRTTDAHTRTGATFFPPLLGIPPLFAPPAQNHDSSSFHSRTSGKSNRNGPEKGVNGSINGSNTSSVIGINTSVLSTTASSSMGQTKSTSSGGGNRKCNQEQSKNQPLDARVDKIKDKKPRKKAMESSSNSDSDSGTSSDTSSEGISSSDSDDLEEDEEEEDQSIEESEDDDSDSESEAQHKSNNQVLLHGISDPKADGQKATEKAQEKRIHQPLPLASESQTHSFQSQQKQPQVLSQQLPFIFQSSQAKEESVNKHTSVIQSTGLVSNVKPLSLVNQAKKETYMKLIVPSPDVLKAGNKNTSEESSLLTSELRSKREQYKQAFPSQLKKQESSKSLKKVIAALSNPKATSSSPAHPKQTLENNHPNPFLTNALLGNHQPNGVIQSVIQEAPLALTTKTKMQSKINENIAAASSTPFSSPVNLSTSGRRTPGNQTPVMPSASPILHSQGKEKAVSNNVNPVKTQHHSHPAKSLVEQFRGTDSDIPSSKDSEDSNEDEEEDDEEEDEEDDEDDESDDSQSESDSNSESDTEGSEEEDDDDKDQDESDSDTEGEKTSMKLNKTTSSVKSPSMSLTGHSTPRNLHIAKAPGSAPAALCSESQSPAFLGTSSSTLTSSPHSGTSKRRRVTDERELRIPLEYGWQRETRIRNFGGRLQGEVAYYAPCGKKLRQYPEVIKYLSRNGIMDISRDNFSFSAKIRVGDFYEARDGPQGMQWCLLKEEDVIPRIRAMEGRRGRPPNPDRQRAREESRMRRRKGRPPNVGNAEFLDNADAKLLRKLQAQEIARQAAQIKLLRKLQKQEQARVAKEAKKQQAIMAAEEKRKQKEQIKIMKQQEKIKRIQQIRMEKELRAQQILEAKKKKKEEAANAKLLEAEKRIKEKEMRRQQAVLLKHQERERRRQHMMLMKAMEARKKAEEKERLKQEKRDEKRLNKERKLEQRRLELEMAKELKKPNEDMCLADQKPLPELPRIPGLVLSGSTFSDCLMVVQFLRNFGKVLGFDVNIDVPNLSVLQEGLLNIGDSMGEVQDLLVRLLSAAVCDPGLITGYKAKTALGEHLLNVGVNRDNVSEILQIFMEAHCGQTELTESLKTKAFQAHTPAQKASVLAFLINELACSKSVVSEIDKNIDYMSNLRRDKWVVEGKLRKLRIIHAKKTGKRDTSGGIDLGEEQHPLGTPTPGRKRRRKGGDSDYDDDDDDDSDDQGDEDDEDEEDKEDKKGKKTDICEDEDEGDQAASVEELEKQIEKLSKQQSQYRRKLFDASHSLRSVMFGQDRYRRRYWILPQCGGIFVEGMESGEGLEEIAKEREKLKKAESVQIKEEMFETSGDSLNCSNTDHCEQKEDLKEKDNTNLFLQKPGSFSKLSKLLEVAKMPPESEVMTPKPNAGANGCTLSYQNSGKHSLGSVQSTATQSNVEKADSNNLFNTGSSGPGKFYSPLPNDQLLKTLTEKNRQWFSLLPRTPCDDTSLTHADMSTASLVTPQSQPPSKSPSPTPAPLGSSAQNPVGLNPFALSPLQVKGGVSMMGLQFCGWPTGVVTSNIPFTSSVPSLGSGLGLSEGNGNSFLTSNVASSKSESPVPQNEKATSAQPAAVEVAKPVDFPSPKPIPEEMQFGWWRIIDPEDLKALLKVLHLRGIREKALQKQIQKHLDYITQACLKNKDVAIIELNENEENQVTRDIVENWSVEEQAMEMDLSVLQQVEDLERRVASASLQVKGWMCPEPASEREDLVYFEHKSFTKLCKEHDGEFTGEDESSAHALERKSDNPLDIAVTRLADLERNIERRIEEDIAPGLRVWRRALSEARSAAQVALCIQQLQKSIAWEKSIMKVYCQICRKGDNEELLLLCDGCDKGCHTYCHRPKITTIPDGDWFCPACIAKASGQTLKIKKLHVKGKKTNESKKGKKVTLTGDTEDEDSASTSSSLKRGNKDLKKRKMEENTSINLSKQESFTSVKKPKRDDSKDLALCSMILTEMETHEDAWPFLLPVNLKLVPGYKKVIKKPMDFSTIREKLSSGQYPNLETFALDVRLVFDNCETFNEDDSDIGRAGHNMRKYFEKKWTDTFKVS

SMILES | activity change, negative = inhibition | Potency
CCOc1cc(-c2nnc(SCC(=O)NC3CCCCC3)nc2-c2ccc(OC)c(OCC)c2)ccc1OC | – | 79.4 µM (active)
Cc1ccc(C(=O)CC2(O)C(=O)N(CCc3ccccc3)c3ccc(Br)cc32)cc1 (centres undefined) | -13.9% (inactive) | –
CC(NC(=O)c1cc(Sc2ccc(F)cc2F)nc2ccccc12)c1ccccc1 (centres undefined) | 1.71% (inactive) | –
CCc1nc(-c2cc(S(=O)(=O)N3CCN(c4ccc(OC)cc4)CC3)ccc2OC)no1 | -33.9% (inactive) | –
N#Cc1ccc(CSc2nnc3ccccn23)cc1 | -0.806% (inactive) | –
Cc1ccccc1NC(=O)NCc1ccco1 | 21.7% (inactive) | –
NC1=NN(c2cccc(C(=O)O)c2)C(=O)C1 | -32.4% (inactive) | –
CCN1CCN(c2cc(C)c3cc(NC(=O)c4cc(Cl)ccc4OC)ccc3n2)CC1 | -34% (inactive) | –
CCOc1ccccc1NC(=O)Cn1c(=O)n(-c2cccc(C)c2)c(=O)c2c1c1cc(OC)ccc1n2C | -1.41% (inactive) | –
CC(=O)N1CCN(CC(=O)Nc2ccc(C)c(F)c2)CC1 | – | 44.7 µM (active)
Cc1oc2cc(Br)c(O)c(Br)c2c1C(=O)c1ccccc1 | -15.4% (inactive) | –
COC(=O)c1cc(NC(=O)c2cnc(SC)nc2-c2ccccc2)cc(C(=O)OC)c1 | 2.05% (inactive) | –
Cc1ccc(CNC(=O)CSC2=Nc3ccccc3C3=NC(C)C(=O)N23)cc1 (centres undefined) | -9.55% (inactive) | –
COc1ccc2ccccc2c1CNCc1ccccn1 | – | 79.4 µM (active)
Cc1cc(Cl)ccc1NC(=O)Cc1ccc(NC(=O)N2CCCCc3ccccc32)cc1 | -8.91% (inactive) | –
COCCNC(=S)N/N=C/c1c(C)[nH]c2ccccc12 | -32.2% (inactive) | –
O=c1ccnc(Nc2ccc(Cl)cc2)[nH]1 | 5.51% (inactive) | –
COc1ccc(-c2cccc(NS(=O)(=O)c3cc(C)c(OC)c(C)c3C)c2)nn1 | -32% (inactive) | –
COc1ccccc1OCCCn1c(-c2ccc(Cl)cc2)nc2ccccc2c1=O | 3.81% (inactive) | –
CCOc1ccc(CNC(=O)c2cccc(Nc3nc4ccccc4n4nnnc34)c2)cc1OC | 3.33% (inactive) | –
O=C(Nc1ccc2nc(SCC(=O)N3CCCc4ccccc43)sc2c1)c1ccc(F)cc1 | -4.11% (inactive) | –
Cc1cc(/C=C2\SC(=O)N(C)C2=O)c(C)n1-c1cccc(C(=O)O)c1 | – | 79.4 µM (active)
COc1ccc(-c2nc3c(c(SCC(=O)Nc4ccc(C(=O)O)cc4)n2)Cc2ccccc2O3)cc1 | – | 8.91 µM (active)
Cc1ccc(-c2cnc(C3CC3)o2)cc1S(=O)(=O)Nc1cccc(C)c1C | -29.3% (inactive) | –
Cc1c(C)n(Cc2ccc(Cl)cc2)c2ccc(C(=O)NCCc3ccc(S(N)(=O)=O)cc3)cc12 | -19% (inactive) | –

SMILES | activity change, negative = inhibition | Potency
O=C(COc1ccc(/C=N/NS(=O)(=O)c2ccccc2)cc1)NCCc1ccccc1 | -3.74% (inactive) | –
Cc1nn2c(=O)cc(COC(=O)CNC(=O)c3ccc(F)cc3)nc2s1 | -23.7% (inactive) | –
COc1cccc(C(=O)Nc2ccc3oc(-c4ccc5ccccc5c4)nc3c2)c1 | -8.57% (inactive) | –
Cc1ccccc1CNC(=O)CSc1nnc(C)c2c(C)n(-c3ccccc3)nc12 | -3.05% (inactive) | –
CC(C)NC(=S)NN=C1CCCCCCCCCCC1 | – | 35.5 µM (active)
COc1ccc(NC(=O)CSc2nc(C)cs2)cc1 | 2.05% (inactive) | –
Nc1ccc(-c2nnc(-c3ccccc3)o2)cc1 | 17% (inactive) | –
COC(=O)c1cc2occc2n1Cc1nc(-c2ccc(C)cc2)oc1C | -13.3% (inactive) | –
Cc1cc(C)c2c(-c3ccc(F)cc3)c(C#N)c(=O)n(C)c2n1 | -1.61% (inactive) | –
Cc1cccc(NC(=O)c2nc(S(=O)(=O)Cc3ccccc3)ncc2Cl)c1 | -35.2% (inactive) | –
CN(CC1CCCO1)S(=O)(=O)c1ccc(C(=O)Nc2ccc([N+](=O)[O-])cc2)cc1 (centres undefined) | -21.8% (inactive) | –
CC(=O)N1CCCc2cc(S(=O)(=O)Nc3ccc(Cl)cc3F)ccc21 | -5.37% (inactive) | –
Clc1c(OCCCn2ccnc2)ccc2ccccc12 | – | 39.8 µM (active)
Cc1cc(-c2ccc(C)c(S(=O)(=O)Nc3ccc(S(N)(=O)=O)cc3)c2)on1 | -16.6% (inactive) | –
COc1ccc(-c2nc3sc(CCNS(=O)(=O)c4ccc(F)c(C)c4)c(C)n3n2)cc1 | -4.23% (inactive) | –
CC(=O)Nc1ccc2nc(SCCOc3cc(C)cc(C)c3)sc2c1 | -8.3% (inactive) | –
CC(C)c1ccc(Nc2ncccc2C#N)cc1 | 81.1% (inactive) | –
COc1ccc(-c2nn(-c3ccccc3)cc2/C=C\C(=O)N2CCOCC2)cc1[N+](=O)[O-] | 3.98% (inactive) | –
Cc1ccc(-c2nnc(Nc3ccc(OCC(N)=O)cc3)c3ccccc23)cc1S(=O)(=O)NCC1CCCO1 (centres undefined) | -14.3% (inactive) | –
Cc1ccc(Cl)cc1NC(=O)CCC(=O)N1CC(C)Sc2ccccc21 (centres undefined) | -4.18% (inactive) | –
CSc1ccccc1NC(=O)CCS(=O)(=O)c1nc(-c2cccs2)cc(C(F)(F)F)n1 | 1.68% (inactive) | –
Cc1sc2ncn(CC(=O)N3CCN(c4ccc(F)cc4)CC3)c(=O)c2c1S(=O)(=O)N1CCN(c2ncccn2)CC1 | -11.3% (inactive) | –
COc1cc(NS(=O)(=O)c2ccc3c(c2)OCC(C(=O)N2CCCC2)O3)cc(OC)c1 (centres undefined) | -12.5% (inactive) | –
Cc1ccc(Cl)cc1-n1ncc2c(N3CCC(C(N)=O)CC3)ncnc21 | -1.64% (inactive) | –
CC1CCCCC1NC(=O)CSc1nnc(-c2ccncc2)n1CCCN(C)C (centres undefined) | – | 44.7 µM (active)

SMILES | activity change, negative = inhibition | Potency
COc1c(Cl)cc(C(=O)N(Cc2ccccc2F)C2CCS(=O)(=O)C2)cc1Cl (centres undefined) | -9.74% (inactive) | –
CCOC(=O)C1=C(C)NC(SC)=NC1c1ccccc1 (centres undefined) | 2.29% (inactive) | –
NC(=O)c1c(Nc2nc3c(F)cccc3s2)sc2c1CCCC2 | -17.7% (inactive) | –
O=C(Cn1c(=O)n(-c2ccc(F)cc2)c(=O)c2sccc21)Nc1cccc(C(F)(F)F)c1 | -18.1% (inactive) | –
CN=C1C=C/C(=N/N=c2\ccn(O)cc2C)C=C1C | – | 35.5 µM (active)
CC(C)c1ccc2oc(-c3cc(NC(=O)c4cccs4)ccc3Cl)nc2c1 | -2.9% (inactive) | –
Cc1ccc(NC(=S)NCCc2ccc(Cl)cc2)c(C)c1 | – | 79.4 µM (active)
COc1ccc(CCNC(=O)NS(=O)(=O)c2ccc(C)cc2)cc1OC | -5.09% (inactive) | –
Cc1ccc(-c2nn(-c3ccccc3)cc2/C=C/C(=O)Nc2cccc(S(N)(=O)=O)c2)cc1 | -24.1% (inactive) | –
O=C1c2ccccc2C(=O)C1c1ccccc1F | -9.2% (inactive) | –
Cc1cc(/C=N/n2cnnc2)c(C)n1-c1cccc(C(=O)O)c1 | – | 35.5 µM (active)
COc1ccnc(Oc2ccccc2)c1-c1ncn[nH]1 | 1.04% (inactive) | –
CCCOc1ccccc1C1CC(=O)Nc2cc3c(cc21)OCO3 (centres undefined) | – | 28.2 µM (active)
Cc1cccc(C)c1NC(=O)CSc1ccc([N+](=O)[O-])cn1 | -6.12% (inactive) | –
CCN1CCN(C(=O)CSc2ccc(C)cc2)CC1 | -3.19% (inactive) | –
Cc1cc(NC(=O)CSc2nnc(Nc3ccccc3F)s2)no1 | -5.7% (inactive) | –
COc1ccc(C2NC(=O)c3ccccc3N2)cc1 (centres undefined) | 1.81% (inactive) | –
O=C(NCc1cccc(CNC(=O)Nc2cccc(O)c2)c1)Nc1cccc(O)c1 | -18.9% (inactive) | –
Cc1cccc(C(=O)Nc2ccccc2N2CCN(c3ccc(F)cc3)CC2)c1 | -8.8% (inactive) | –
CCCN(CCC)C(=O)C(Cc1ccccc1)NS(=O)(=O)c1ccc2c(c1)c(=O)n(C)c(=O)n2C (centres undefined) | -3.16% (inactive) | –
O=S(=O)(c1cccs1)N1CCN(Cc2ccccc2)CC1 | 4.84% (inactive) | –
COc1cc(NC(=O)c2noc3c2CSc2ccccc2-3)cc(OC)c1OC | -8.66% (inactive) | –
CCOc1ccc(CNC(=O)CCc2c(C)nn(-c3ccc(N4CCCCC4)nn3)c2C)cc1 | -15.5% (inactive) | –
COc1ccc(N2CCN(C(=O)C3CCCN(C(=O)c4cc5sccc5n4C)C3)CC2)cc1 (centres undefined) | – | 39.8 µM (active)
O=C(CSc1nc(Nc2ccc(F)c(F)c2)c2ccccc2n1)c1ccc(Cl)cc1 | -11.1% (inactive) | –

SMILES | activity change, negative = inhibition | Potency
C[C@H](NC(=O)c1ccccc1)C(=O)OCC(=O)c1c[nH]c2ccccc12 | 3.43% (inactive) | –
Cc1cccc(N=Nc2c(C)[nH]n(-c3ccccc3)c2=O)c1 | – | 3.16 µM (active)
CCCOc1cccc(C(=O)Nc2cccc(NC(=O)c3ccc(C(C)(C)C)cc3)c2)c1 | -1.31% (inactive) | –
c1ccc(C2=Nc3cccc4cccc(c34)N2)cc1 | -31.3% (inactive) | –
Cc1cccc(C(=O)N2CCc3cc(CNC(=O)Cc4ccc(F)cc4)ccc32)c1 | -4.43% (inactive) | –
O=S(=O)(c1cccc2nonc12)N1CCN(c2cccc(Cl)c2)CC1 | – | 50.1 µM (active)
COc1cccc(CNC(=O)c2ccc3c(Cl)c4c(nc3c2)CCCC4)c1 | -9.46% (inactive) | –
COc1ccc(NC(=O)CSC2=Nc3ccccc3C3=NC(CC(=O)NCc4ccccc4OC)C(=O)N23)cc1Cl (centres undefined) | 3.52% (inactive) | –
COc1ccc(-n2c(SCC(=O)Nc3sc4c(c3C#N)CCCC4)nnc2-c2ccc(O)cc2)cc1 | – | 79.4 µM (active)
Cc1nc2ccccn2c(=O)c1NC(=O)c1c(F)cccc1F | 0.0769% (inactive) | –
CC(=O)N1C(=O)/C(=C2\SC(=S)N(NC(=O)c3ccc(O)cc3)C2=O)c2ccccc21 | – | 39.8 µM (active)
CCc1ccc(NC(=O)c2cc3c(=O)n(Cc4cccnc4)ccc3nc2C)cc1 | -12.7% (inactive) | –
CCn1c2c(c(=O)n3ncc(C(=O)N4CCN(c5ccccc5)CC4)c13)CN(Cc1ccc(OC)cc1)CC2 | – | inactive
O=C(C1CCN(S(=O)(=O)c2cnc[nH]2)CC1)N1CCN(Cc2ccc3c(c2)OCO3)CC1 | -16.5% (inactive) | –
Clc1ccc(N/N=C/c2cccs2)nn1 | – | 50.1 µM (active)
COc1ccc(Cl)cc1NC(=O)CN(C)Cc1ccc(OC)c(OC)c1 | – | 20 µM (active)
Cc1ccc(-c2nc(CS(=O)(=O)CC(=O)NCc3ccccc3Cl)c(C)o2)cc1 | -9.42% (inactive) | –
N#Cc1ccc(OCc2nnc(-c3ccc([N+](=O)[O-])cc3)o2)cc1 | -18.3% (inactive) | –
O=C1CC(c2ccccc2)=NN1c1ccc([N+](=O)[O-])cc1 | – | 25.1 µM (active)
Cc1ccc(NC(=O)CSCC(=O)Nc2sccc2C#N)cc1 | -2.43% (inactive) | –
COc1cccc(NC(=O)C2CCN(c3cc(C)nc4c(-c5ccc(Cl)cc5)c(C)nn34)CC2)c1 | -5.79% (inactive) | –
COc1ccc(N2CC(NS(=O)(=O)c3ccc4ccccc4c3)CC2=O)cc1 (centres undefined) | -3.73% (inactive) | –
COc1ccc(-c2cn3nc(N4CCCC(C(=O)NCCCOC(C)C)C4)sc3n2)cc1 (centres undefined) | -28% (inactive) | –
CC1CCCN(CC(O)COCc2ccccc2)C1 (centres undefined) | -6.53% (inactive) | –
